Dicer inh = inhibitors of human Dicer processing of pre-microRNA | z-score at 25 µM | AID 1347074 | actives 6% (n = 47,000) | cat-ELCCA pre-miR-21 Dicer processing, chemiluminescence; hits give high values; in the data active = z-score above about 3, passing the limit was not always enough;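 also: higher signal means more uncleaved substrate so more Dicer inhibition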
Hits are given with their value; . = inactive. This is one part of a sample in which hits are shown more often than they occur.

SMILES	Dicer inh
O=C1OCCC1Sc1nnc(-c2ccc(Cl)cc2)o1 (centres undefined)	.
CC1(C)Cc2c(sc3nc(-c4ccccc4)[nH]c(=O)c23)CO1	.
CCOC(=O)c1cc(N)n(-c2nc3cc(Cl)ccc3s2)n1	.
O=C(Cn1cnc([N+](=O)[O-])n1)Nc1ccc(Cl)cc1	4.3
O=C(O)COc1ccc2oc3c(c2c1)CCCC3	.
C=CCSc1n[nH]c(=O)[nH]c1=O	.
O/N=C1/c2ccccc2-c2ccc(I)cc21	.
Cc1ccc(S(=O)(=O)Nc2ccc(C)cc2[N+](=O)[O-])cc1	.
C=CCn1c(SCc2n[nH]c(=S)n2C)nnc1-c1ccccc1	.
CC1CCc2c(sc3nnn(CC(=O)OC(C)C)c(=O)c23)C1 (centres undefined)	.
Clc1ccc(-c2nnc3sc(-c4cccs4)nn23)cc1	.
OCc1nc2ccccc2n1CC(O)COc1ccc(Br)cc1 (centres undefined)	.
Cn1c(=O)n(CC(=O)O)c(=O)c2c1nc1n2CCN1c1ccc(F)cc1	5.4
COc1ccc(Nc2cc(C)nc3ccc(OC)cc23)cc1	.
CC(C)COC(=O)C(C)Oc1ccc2c(=O)c(Oc3ccccc3Cl)coc2c1 (centres undefined)	.
O=C(NC(=S)Nc1cc(-c2cccs2)[nH]n1)c1ccccc1	.
FC(F)(F)c1cnc(CSc2c(Cl)cccc2Cl)c(Cl)c1	.
COC(=O)c1sccc1N/N=C/c1ccc(F)cc1	.
Cc1ccc(S(=O)(=O)Nc2cc(Cl)c(O)c3ncccc23)cc1	8.6
COc1ccc(Br)cc1C1SCCN1S(=O)(=O)c1cccc(C)c1 (centres undefined)	.
Cn1c(CSc2ccnc3cc(Cl)ccc23)nnc1SCC(=O)N1CCN(c2ccccc2)CC1	.
Cc1ccc2c(c1)C(=NCCCN=C1C(=O)Nc3ccc(C)cc31)C(=O)N2	.
Fc1ccc(OCc2nc(-c3ccc(-n4cccc4)cc3)no2)cc1	.
Cc1ccc(C2=NC(C(F)(F)F)(C(F)(F)F)N=C(N(C)C)O2)cc1	3.7
COc1ccc(-c2cc(-c3cc(OC)ccc3O)[nH]n2)cc1	8.1
SMILES	Dicer inh
NNC(=O)CSc1ccnc2cc(Cl)ccc12	.
CCOC(=O)N/N=C(\CN1C(=O)c2ccccc2C1=O)c1ccc(OC)cc1	.
CC1=CC(C)C2(CO)COC(c3ccc4c(c3)OCO4)C1C2C (centres undefined)	.
Cc1cc(C)c(C#N)c(SCC(=O)Nc2nnc(-c3cccs3)s2)n1	.
Cc1cc(=O)n2ncnc2n1CC(=O)NN	3.1
CCc1ccc(S(=O)(=O)Nc2ccc(-c3cn4cccc(C)c4n3)cc2)cc1	7.2
CC1=CC(C)C2(CO)COC(c3cccnc3)C1C2C (centres undefined)	.
COc1ccc(OC)c(CN2CCN(Cc3ccc(SC)cc3)CC2)c1	.
CC1=C(C(=O)Nc2cccc(F)c2)C(c2ccccn2)C2=C(CC(C)(C)CC2=O)N1 (centres undefined)	.
CCOC(=O)C1CCN(/C=C(\C#N)S(=O)(=O)c2ccccc2)CC1	.
O=C(O)C1CC(=O)N(C2Cc3ccccc3C2)C1 (centres undefined)	.
O=C(NCC1COc2ccccc2O1)C1COc2ccccc2O1 (centres undefined)	.
CCOC(=O)c1c(C)oc2c(Br)cc(NS(=O)(=O)c3ccc(Cl)c(C)c3)cc12	.
COCCN1C(=O)C(=O)/C(=C(/O)c2ccccc2)C1c1ccccc1OC (centres undefined)	.
COc1ccccc1C1Nc2cccc3cccc(c23)N1	.
Cc1ccc(-c2n[nH]c(S(C)(=O)=O)c2C#N)cc1	.
CCn1c2c(c(=O)[nH]c1=O)C(c1ccc(C(C)(C)C)cc1)C1=C(N2)c2ccccc2C1=O (centres undefined)	.
O=c1c(Br)coc2ccccc12	.
O=c1nc(/C=C/c2ccc(O)c(O)c2)oc2ccccc12	4
CC(C)(C)NC(=O)Oc1ccc(Cl)cc1	.
O=c1oc2c(-c3ccccc3Cl)cc(O)cc2s1	3.64
Cc1ccc(OCC2CN(Cc3ccccc3)C(=O)O2)cc1 (centres undefined)	.
CC(=O)OC(C)C1CCC2C3CC[C@H]4CC(=O)CCC4(C)C3CCC12C (some centres undefined)	.
O=C(CSc1nnnn1-c1ccccc1)Nc1nsc(-c2ccc(Cl)cc2)n1	.
Nc1ccc(CCc2nc3ccc(N)cc3[nH]2)cc1	.
SMILES	Dicer inh
CCCCc1c(O)nc(SCCC(=O)O)[nH]c1=O	.
CCOc1ccc(Nc2ncnc3sc4c(c23)CCCC4)cc1	.
O=C(COc1ccc2oc3c(c2c1)CCCC3)Nc1cccc(Br)c1	.
COCCN1C(=O)C(=O)/C(=C(\O)c2ccc(Cl)cc2)C12C(=O)N(C)c1ccccc12 (centres undefined)	.
Cc1ccc2oc(-c3ccc(F)cc3)c(O)c(=O)c2c1	.
Cc1nc(N2CCN(c3ccccn3)CC2)nc2c1C(=O)CCC2	.
Cc1ccc(Sc2ncccc2C2=N/C(=C\N(C)C)C(=O)O2)cc1	.
Cc1cc(C)c2c(c1)-c1cc(C)nn1C(c1ccc3c(c1)OCO3)N2 (centres undefined)	.
CS(=O)c1sc(C#N)c2c1C(=O)CCC2 (centres undefined)	.
CN(C)c1ccc(NC(=O)c2nc3ncccn3n2)cc1	.
Cc1cc(=O)[nH]c(SCc2ccccc2Cl)n1	.
O=C(CCC1CCCC1)N1CCN(S(=O)(=O)c2ccc3ccccc3c2)CC1	3.1
CC1=CC(C)(C)Nc2ccc(OC(=O)Cc3cccc4ccccc34)cc21	.
O=C1CC(c2ccc(Cl)cc2)Cc2c1cnc1[nH]n(-c3ccccc3)c(=O)c21 (centres undefined)	.
Cc1csc(Nc2cccc3ccccc23)n1	3.27
C#CCSc1nc(CCC)c(CC=C)c(=O)[nH]1	.
O=C(CSc1nc(SCC(=O)c2ccc(Cl)cc2)c2ccccc2n1)c1ccc(Cl)cc1	.
COC(=O)C(CCSC)NS(=O)(=O)c1cc(C(F)(F)F)cc(C(F)(F)F)c1 (centres undefined)	4.85
O=C1CC(Nc2ccccc2)C(=O)N1c1ccc(N2CCOCC2)cc1 (centres undefined)	.
CCOC(=S)Nc1cccc2ccccc12	.
Clc1ccc(CN2CCN(C3CCCCC3)CC2)cc1	.
O=S(=O)(CCN(Cc1cccs1)S(=O)(=O)c1ccc(Cl)cc1)c1ccc(Cl)cc1	.
CC1=C(C(=O)Nc2cccc(C)n2)C(c2cccc(Br)c2)C2=C(CC(C)(C)CC2=O)N1 (centres undefined)	4.8
CSc1ccc(/C=C/c2nc3n(n2)C=COc2ccccc2-3)cc1	.
Cc1ccc(S(=O)(=O)Oc2cc(C)ccc2C)cc1	.
SMILES	Dicer inh
c1ccc(-c2csc(NCc3ccco3)n2)nc1	.
Cc1ncc(S(=O)(=O)Nc2cc(-c3ccccc3)nn2C)[nH]1	.
CCCCN1C(=O)N(c2nnc(C(C)(C)C)s2)C(=O)C1c1ccc(Cl)c(C)c1 (centres undefined)	.
Cc1nn(-c2ccc(C(F)(F)F)cn2)c(=O)o1	.
COc1ccc(N2C(=O)CC(c3ccccc3)C2=O)cc1 (centres undefined)	4.3
O=C(Nc1ccccc1F)c1ccc([N+](=O)[O-])o1	.
Cc1ccc(-c2cc3nc(-c4cccnc4)cc(C(F)(F)F)n3n2)cc1	.
COC(=O)C1=C(C)NC2=C(C(=O)CCC2)C1c1ccc(C#Cc2ccccc2)s1 (centres undefined)	3.1
CCOC(=O)C1=C(C)NC2=C(C(=O)CC(C)(C)C2)C1c1ccc(F)cc1 (centres undefined)	.
CCOC(=O)c1cnc2ccc(OC)cc2c1Cl	.
COc1ccc(/C=C2\OC(c3ccc(OC)c(OC)c3)=Cc3cc(OC)c(OC)cc32)cc1OC	.
O=C1C2ON(c3ccccc3)C(c3ccncc3)C2C(=O)N1c1cccc(Cl)c1 (centres undefined)	.
CCOC(=O)c1c(CS(=O)(=O)c2ccccc2)n(C)c2cc(Br)c(O)cc12	.
CC(C)(C)c1ccc(N2C(=O)CC(c3ccccc3)C2=O)cc1 (centres undefined)	5.3

Assay outcomes deposited in PubChem by Center for Chemical Genomics, University of Michigan.
